Test results taken from PubChem BioAssay AID2763 (National Center for Advancing Translational Sciences (NCATS), 2010).
Records with an inconclusive call do not appear. Activity calls are given as the source filed them. Calls follow the shape of the dose curve; as a rule, active = well fitted inhibition curve with a large enough effect; inconclusive = small, poorly fitted or top-dose-only effect, or effect the other way; inactive = no such curve, though single readings can be large or run the other way.

assay: Concentration response confirmation VP16 counterscreen for inhibitors of ROR gamma transcriptional activity; details: Drosophila S2 Gal4-VP16 UAS-luciferase, luminescence, 20 h; series mostly up to 46.1 µM; also: nearly all actives have a fitted effect of over 70% in size
From the text: NIH Molecular Libraries Probe Production Network [MLPCN] NIH Chemical Genomics Center [NCGC] MLPCN Grant: R03 DA026211-01 Assay Provider: Dan Littman, New York University Assay Overview: The retinoic acid-related orphan receptor (ROR) gamma is a transcription factor that has a central role in the differentiation of Th17 cells, a subset of T helper cells that secrete the inflammatory cytokines IL-17, IL-17F, and IL-22. Th17 cells have been implicated in graft versus host disease, autoimmune disease and asthma. ROR gamma is induced in naive T helper cells in the presence of TGF-beta combined with IL-6, IL-21, or IL-23, and thereafter directs the expression of the Th17 lineage cytokines. To identify nonspecific inhibitors, a Drosophila Schneider cell line was stably transfected with two vectors: a gene expressing a fusion of the Gal4 DNA binding domain and the transactivation domain of the viral transcription factor VP16, under the control of the metallothionine promoter and a Photinus luciferase reporter regulated by the Gal4 binding site enhancer, UAS. […] Small molecule inhibitors that inhibit components common to the RORgt and VP16 assays, such as the Gal4 DNA binding domain or the UAS luciferase reporter, will be active in both assays and thus scored as nonspecific.
Assay Protocol Summary: For screening, 600 cells in 4 uL/well were dispensed into white solid 1536-well plates (Grenier) using a solenoid-based dispenser. Following transfer of 23 nL compound or DMSO vehicle by a pin tool, the plates were incubated 1 hr at ambient temperature, and 1 uL/well copper sulfate (700 uM final concentration) was added. The plates were centrifuged 15 s at 1000 RPM and incubated 20 hr at ambient temperature. After addition of 1.5 uL Photinus luciferase detection reagent, the plates were incubated 10 min at ambient temperature and then read by an ViewLux (Perkin Elmer) to detect luminescence.
Potency is read from the fitted curve at half-maximal effect.

SMILES	Potency
Cc1cc(S(=O)(=O)NC(C)C)ccc1OCC(=O)N1CCN(Cc2ccc3c(c2)OCO3)CC1	11.2 µM (active)
CCCCNS(=O)(=O)c1ccc(OCC(=O)N2CCN(Cc3ccc4c(c3)OCO4)CC2)cc1	22.3 µM (active)
COc1cc(C(=O)N/N=C/C23CC[C@@H](O)CC2(O)CC[C@@H]2[C@@H]3CCC3(C)C(C4=CC(=O)OC4)CCC23O)ccc1O (stereo partly drawn)	inactive
CCCNS(=O)(=O)c1ccc(OCC(=O)N2CCN(Cc3ccc4c(c3)OCO4)CC2)cc1	25 µM (active)
Cn1ncnc2c(=O)n(C)c(=O)nc1-2	0.445 µM (active)
OC(COCc1ccc(Cl)cc1)CN1CC=C(c2ccccc2)CC1 (stereo not drawn)	inactive
O=C(Nc1ncc(Cc2ccccc2)s1)C1=NCCN1	19.9 µM (active)
O=C(c1ccco1)c1cn(Cc2ccccc2Cl)c2ccccc12	inactive
